VCAM1 TNFa inh – inhibitors of TNFa-induced VCAM1 expression, primary screen, imaging, HUVEC, TNFa stimulus, immunofluorescence; 0.48% of 95,000 active; inhibition, % at 2 µM; HUVEC TNFa-induced VCAM-1 immunofluorescence, high-content imaging;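 active = inhibition above the batch mean plus 3 SD, with images confirmed as a hit by eye, cut at about 37% in these data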;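 note: 0% = TNF-stimulated DMSO wells and 100% = unstimulated control wells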
HUVEC tox TNFa – cytotoxicity in TNFa-stimulated HUVEC, primary screen, cytotoxicity control for VCAM1 expression modulator project, imaging, Hoechst nuclei count. HUVEC TNFalpha-stimulated, Hoechst cell count. AID 848, 2007. 0.17% of 93,000 active. cell count reduction, % at 2 µM;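 active = cell count reduction exceeding the screen mean by over 5 SD, scaled to untreated wells per plate, cut at about 78% in these data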;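 note: cells counted after 24 h of TNF alpha exposure following the 1 h pretreatment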
IL1B NFkB inh – inhibitors of IL-1B driven NFkB p65 nuclear import, primary screen, imaging, HUVEC, IL-1B stimulus, high-content imaging; HUVEC IL-1B NFkB p65 nuclear translocation imaging; inhibition, % at 2 µM; 0.43% of 94,000 active; AID 796, 2007;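 active = inhibition above about 30% together with a positive call from visual inspection of the well image, limit read from the data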;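 note: nuclear over cytoplasmic p65 intensity ratio measured by imaging; 0% = IL-1B stimulated DMSO wells and 100% = unstimulated DMSO wells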
F-actin modifier – modifiers of F-actin cytoskeleton organization, primary screen, imaging, HUVEC, phalloidin staining, high-content imaging. HUVEC TNFa F-actin phalloidin imaging. inhibition, % at 2 µM. 0.18% of 91,000 active;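 active = inhibition above the batch mean plus 3 SD and confirmed as a hit by visual image inspection, cut at about 30% in these data, passing the limit was not always enough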
IL1B NFkB pot – enhancers of NFkB p65 translocation in HUVEC – imaging, IL-1B stimulus, high-content imaging, primary screen; HUVEC IL-1B NFkB p65 nuclear translocation imaging; activation, % at 2 µM; 0.3% of 94,000 active;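 active = activation above 40%, about the mean plus 3 SD, also judged a hit on visual image review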;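 note: percent activation is computed from the nuclear over cytoplasmic p65 intensity ratio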
HUVEC tox IL1B – cytotoxicity in IL-1B stimulated HUVEC, primary screen, cytotoxicity control for IL-1B NFkB translocation project, imaging, Hoechst nuclear count, IL-1B stimulus; 0.41% of 94,000 active; HUVEC cell count loss; cell count reduction, % at 2 µM; AID 845, 2007;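 active = cell count reduction more than 3 SD above the screen-wide mean, cut at about 70% in these data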;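 note: normalized per plate to untreated control cells as the no-loss baseline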
An asterisk follows results filed as active; / = not tested or not shown. Hits are enriched below; roughly 1.6% of the tested compounds scored in any of these assays.

SMILES	VCAM1 TNFa inh	HUVEC tox TNFa	IL1B NFkB inh	F-actin modifier	IL1B NFkB pot	HUVEC tox IL1B
Cc1c(NC(=O)c2ccc(F)cc2)c(=O)n(-c2ccccc2)n1C	10	-21	11	0	-11	-1
CCCCOc1ccc(C(=O)O)cc1	-14	-15	-1	-12	1	-3
COc1ccc(OCC(=O)c2c(O)c3ccccc3oc2=O)cc1	13	-10	13	-2	-13	94*
CCOC(=O)c1c(-c2ccccc2)nc2cc(C)ccn12	-8	-4	-6	-36	6	4
CCn1ccnc1C(O)c1cccc(OC)c1 (stereo not drawn)	-9	-11	-1	64*	1	18
CCOc1ccc(OCC(=O)c2c(O)c3ccccc3oc2=O)cc1	8	-23	15	-44	-15	14
